{"source": "the supplement of paper PMC11219838"}
{"tested_on": "Meloidogyne hapla J2", "test": "proportion of mobile M. hapla J2 relative to DMSO control (fraction of DMSO control); higher = more viable, less nematicidal, active = 0.7 or less", "conditions": "60 µM; 5 days; temperature: 20 °C", "description": "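DODA library (846 commercial 1,3,4- and 1,2,4-oxadiazole compounds plus commercial nematicide controls) screened at a single dose of 60 µM (0.6% DMSO) in 96-well plates, two biological replicates. Read-outs: C. elegans N2 L1 survival/reproduction score at day 6, 20 °C (0: 0-10 worms, 1: 11-20, 2: 21-50, 3: >50, 4: overgrown/starved). C. elegans daf-2 dauer, D. dipsaci and M. hapla J2 mobility at day 5, 20 °C, and P. penetrans mobility at day 5, 20 °C, each relative to DMSO controls. M. hapla egg hatching at day 12, 25 °C, relative to the mean of 8 DMSO wells on the same plate.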"}
{"smiles": "Cc1ccc(-c2noc(-c3ccco3)n2)s1", "proportion of mobile M. hapla J2": "1.11 (inactive)"}
{"smiles": "Clc1ccc(SCc2nc(-c3cccnc3)no2)cc1", "proportion of mobile M. hapla J2": "0.938 (inactive)"}
{"smiles": "COc1ccc(-c2noc(COc3ccc(Br)cc3)n2)cc1", "proportion of mobile M. hapla J2": "1 (inactive)"}
{"smiles": "Cc1cccc(OCc2nc(-c3ccc(-n4cccc4)cc3)no2)c1", "proportion of mobile M. hapla J2": "1.01 (inactive)"}
{"smiles": "Cc1ccc(-c2nnc(SCC(=O)NCCc3ccccc3)o2)cc1", "proportion of mobile M. hapla J2": "1.01 (inactive)"}
{"smiles": "Cc1ccc(-c2noc(-c3cccc(C)c3)n2)cc1", "proportion of mobile M. hapla J2": "0.947 (inactive)"}
{"smiles": "Cc1ccccc1-c1noc(COc2ccc(Cl)cc2Cl)n1", "proportion of mobile M. hapla J2": "1.02 (inactive)"}
{"smiles": "CC(C)CCC(=O)Nc1ccccc1-c1nc(-c2ccncc2)no1", "proportion of mobile M. hapla J2": "0.977 (inactive)"}
{"smiles": "COc1ccc(-c2noc(COc3ccc(C)cc3C)n2)cc1", "proportion of mobile M. hapla J2": "0.93 (inactive)"}
{"smiles": "Cc1ccccc1CSc1nnc(-c2ccco2)n1C", "proportion of mobile M. hapla J2": "1.03 (inactive)"}
{"smiles": "Brc1ccc(CSc2nnc(-c3cccnc3)o2)cc1", "proportion of mobile M. hapla J2": "0.911 (inactive)"}
{"smiles": "COc1ccc(-c2nnc(SCC(=O)Nc3cccc(Cl)c3Cl)o2)cc1", "proportion of mobile M. hapla J2": "0.932 (inactive)"}
{"smiles": "CCOc1nc(-c2ccccc2)ccc1-c1noc(-c2cccc(C)c2)n1", "proportion of mobile M. hapla J2": "0.805 (inactive)"}
{"smiles": "COc1ccc(-c2nnc(SCC(=O)Nc3ccc(Cl)cc3Cl)o2)cc1", "proportion of mobile M. hapla J2": "0.976 (inactive)"}
{"smiles": "CC(C)c1ccc(OCc2nc(-c3ccccn3)no2)cc1", "proportion of mobile M. hapla J2": "1.01 (inactive)"}
{"smiles": "O=C(CSc1nnc(-c2ccc(Cl)cc2)o1)c1ccccc1", "proportion of mobile M. hapla J2": "0.772 (inactive)"}
{"smiles": "Cc1cccc(-c2nc(-c3ccc4c(c3)OCO4)no2)c1", "proportion of mobile M. hapla J2": "1.01 (inactive)"}
{"smiles": "Cc1cc(OCc2nc(-c3ccccn3)no2)c(C)cc1Br", "proportion of mobile M. hapla J2": "0.711 (inactive)"}
{"smiles": "Cc1cc(OCc2nc(-c3cccnc3)no2)c(C)cc1Br", "proportion of mobile M. hapla J2": "0.771 (inactive)"}
{"smiles": "COc1ccc(-c2noc(-c3ccccc3C(=O)Nc3cccc(C)c3C)n2)cc1", "proportion of mobile M. hapla J2": "0.912 (inactive)"}
{"smiles": "COC(=O)c1ccc(CSc2nnc(-c3ccncc3)o2)cc1", "proportion of mobile M. hapla J2": "0.999 (inactive)"}
{"smiles": "COc1cccc(-c2noc(COc3ccccc3C)n2)c1", "proportion of mobile M. hapla J2": "0.861 (inactive)"}
{"smiles": "Cc1cccc(-c2noc(COc3ccc(Cl)cc3C)n2)c1", "proportion of mobile M. hapla J2": "0.925 (inactive)"}
{"smiles": "Clc1ccc(OCc2nc(-c3ccc(Br)o3)no2)cc1", "proportion of mobile M. hapla J2": "0.945 (inactive)"}
{"smiles": "COc1nc(C)ccc1-c1noc(-c2ccc(C(C)(C)C)cc2)n1", "proportion of mobile M. hapla J2": "0.926 (inactive)"}
{"smiles": "O=C(CSc1nnc(-c2ccncc2)o1)Nc1cccc(Cl)c1Cl", "proportion of mobile M. hapla J2": "0.818 (inactive)"}
{"smiles": "Cn1c(SCc2nc(-c3ccccc3)no2)nnc1-c1ccco1", "proportion of mobile M. hapla J2": "0.98 (inactive)"}
{"smiles": "O=C(CSc1nnc(-c2cc3ccccc3o2)o1)NC1CC1", "proportion of mobile M. hapla J2": "0.928 (inactive)"}
{"smiles": "Fc1ccc(-c2noc(-c3ccc(Cl)cc3)n2)cc1", "proportion of mobile M. hapla J2": "1.03 (inactive)"}
{"smiles": "COc1nc(-c2ccc(C)cc2)ccc1-c1noc(-c2cccc(C)c2)n1", "proportion of mobile M. hapla J2": "0.949 (inactive)"}
{"smiles": "Cc1ccc(-c2noc(-c3ccc(Cl)cc3)n2)cc1", "proportion of mobile M. hapla J2": "1.03 (inactive)"}
{"smiles": "O=C(CSc1nnc(-c2ccco2)o1)Nc1cccc2ccccc12", "proportion of mobile M. hapla J2": "0.956 (inactive)"}
{"smiles": "Fc1ccc(-c2noc(COc3ccccc3Cl)n2)cc1", "proportion of mobile M. hapla J2": "1.03 (inactive)"}
{"smiles": "Cc1cccc(OCc2nc(-c3ccccc3)no2)c1", "proportion of mobile M. hapla J2": "1.04 (inactive)"}
{"smiles": "CCOc1ccc(-c2nc(-c3ccc(Cl)cc3)no2)cc1", "proportion of mobile M. hapla J2": "1 (inactive)"}
{"smiles": "CCOc1nc(-c2ccccc2)ccc1-c1noc(CC)n1", "proportion of mobile M. hapla J2": "0.998 (inactive)"}
{"smiles": "Cc1ccc(C(=O)CSc2nnc(-c3ccco3)o2)o1", "proportion of mobile M. hapla J2": "0.906 (inactive)"}
{"smiles": "CC(=O)Nc1cccc(-c2nnc(SCc3ccccc3)o2)c1", "proportion of mobile M. hapla J2": "0.976 (inactive)"}
{"smiles": "Brc1ccc(-c2nnc(SCc3ccccc3)o2)cc1", "proportion of mobile M. hapla J2": "1.04 (inactive)"}
{"smiles": "COc1ccc(C(=O)CSc2nnc(-c3cccc(Br)c3)o2)cc1", "proportion of mobile M. hapla J2": "1.04 (inactive)"}
